Test results taken from PubChem BioAssay (Tox21).
Records with an inconclusive call do not appear. A call without a number means that no potency is given here. Activity calls are given as the source filed them. Unless noted, calls come from the whole dose curve; as a rule, active = well fitted curve in the direction sought with a large enough effect in the repeat runs; inconclusive = weak or mixed curves; inactive = no such curve, though single readings can be large; an effect the other way counts as inactive or inconclusive.

tested on: not listed separately; assay: qHTS assay to identify small molecule agonists of the endoplasmic reticulum stress response signaling pathway - cell viability counter screen (AID 1159517; calls by dose curve;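 note: HeLa cells carrying an ER stress response element beta-lactamase reporter; nearly all actives have a fitted effect of over 50% in size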); details: ESRE-bla HeLa viability, CellTiter-Glo luminescence, 5 h; series mostly up to 61 µM
Outline: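 HeLa cells carrying an ESRE-driven beta-lactamase reporter receive compound for 5 hr at 37 C. Cell viability is then gauged with CellTiter-Glo by luminescence, 30 min at room temperature.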

| SMILES | outcome |
| --- | --- |
| NC(=O)Nc1ccc(Cl)c(Cl)c1 | inactive |
| O=Cc1c(Cl)cccc1Cl | inactive |
| CCCCC1C(=O)N(c2ccccc2)N(c2ccc(O)cc2)C1=O (stereo not given) | inactive |

tested on: not listed separately; assay: qHTS assay to identify small molecule antagonists of the retinoid-related orphan receptor gamma (ROR-gamma) signaling pathway - cell viability counter screen (AID 1159520); details: Tet-on RORgamma CHO cells viability, ATP luminescence, 16 h; series mostly up to 92.4 µM; note: nearly all actives have a fitted effect of over 50% in size; note: potency is the fitted concentration of half-maximal effect
Outline: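 Cytotoxicity was read from cellular ATP (CellTiter-Glo luminescence) after 16 hr at 37 C with 1 uM doxycycline induction. The inducer was added 2 hr after compound transfer to Tet-on ROR gamma CHO cells.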

| SMILES | Potency | activity, negative = cytotoxicity |
| --- | --- | --- |
| CCC(C)(C)C1CCC(O)CC1 (stereo not given) | inactive | – |
| CC(CCc1ccc2c(c1)OCO2)NN (stereo not given) | inactive | – |
| C1COCO1 | inactive | – |
| CCCCCCCCCCCC(=O)[O][Sn]([CH2]CCC)([CH2]CCC)[O]C(=O)CCCCCCCCCCC | 13.3 µM (active) | – |
| CC(CCO)CCc1ccccc1 (stereo not given) | inactive | – |
| CC1=NN(c2ccc(C(=O)O)cc2)C(=O)C1 | inactive | – |
| C[N+](C)(C)CCOC(N)=O | inactive | – |
| C=CC(=O)NCOCC(C)C | inactive | – |
| CO[C@H]1O[C@H](CO)[C@@H](O)[C@H](O)[C@H]1O | inactive | – |
| Brc1cc(-c2ccc(Br)c(Br)c2Br)cc(Br)c1Br | inactive | – |
| CCCCCCCCSCCO | inactive | – |
| CCC(=O)OC/C=C/c1ccccc1 | inactive | – |
| C[Si]1(C)O[Si](C)(C)O[Si](C)(C)O1 | inactive | – |
| Cc1oncc1C(=O)Nc1ccc(C(F)(F)F)cc1 | inactive | – |
| Nc1c(I)cc(I)c(C(=O)N(CCC(=O)O)c2ccccc2)c1I | inactive | – |
| CCCCCCCCCCCCCCCCBr | – | 1.45% [at 19 µM] (inactive) |
| NC(=O)Cn1c(=O)cc(CCN2CCN(c3nccc4sccc34)CC2)c2ccc(F)cc21 | inactive | – |
| CC(C)(C)C(=O)O | inactive | – |
| CC1=CC(=O)CC(C)(C)C1(O)/C=C/C(C)=C\C(=O)O (stereo not given) | inactive | – |

| SMILES | Potency | activity, negative = cytotoxicity |
| --- | --- | --- |
| C=CCCCCCCCCCCCCCCCC | – | 6.9% [at 8.39 µM] (inactive) |
| CO/N=C1\CN(c2nc3c(cc2F)c(=O)c(C(=O)O)cn3C2CC2)CC1CN (stereo not given) | inactive | – |
| CC(=O)OCC(=O)[C@@]12OC(C)(C)O[C@@H]1C[C@H]1[C@@H]3C[C@H](F)C4=CC(=O)C=C[C@]4(C)[C@@]3(F)[C@@H](O)C[C@@]12C | inactive | – |
| O=C(CCCCCCC(=O)Nc1ccccc1)NO | 7.5 µM (active) | – |
| CCCCC(=O)O[C@]1(C(=O)CO)CC[C@H]2[C@@H]3CCC4=CC(=O)CC[C@]4(C)[C@H]3[C@@H](O)C[C@@]21C | inactive | – |
| Cc1nc2ccccc2s1 | inactive | – |
| c1ccc(COCc2ccccc2)cc1 | inactive | – |
| O=C(CCCCCCCCC#CI)Oc1ccccc1 | inactive | – |
| O=C1OCCN1/N=C/c1ccc([N+](=O)[O-])o1 | inactive | – |
| C[C@]12CCC(=O)C=C1C=C[C@@H]1[C@@H]2CC[C@@]2(C)[C@H]1CC[C@@]21CCC(=O)O1 | inactive | – |
| CCOC(=O)N1CCC(n2c(=O)[nH]c3cc(Cl)ccc32)CC1 | inactive | – |
| COc1cc2[nH]c(=O)[nH]c(=O)c2cc1OC | inactive | – |
| OC(CCCN1CCCCC1)(c1ccccc1)c1ccccc1 | inactive | – |
| Cc1cc(O)c2c(O)c3c(O)cccc3cc2c1 | inactive | – |
| CCCc1c(OCCCOc2ccc(OCC(=O)O)cc2)ccc(C(C)=O)c1O | inactive | – |
| COc1cc2c(N3CCN(C(=O)Nc4ccc(OC(C)C)cc4)CC3)ncnc2cc1OCCCN1CCCCC1 | inactive | – |
| O=C(/C=C/c1ccccc1)OCCCc1ccccc1 | inactive | – |
| OC/C(Br)=C(\Br)CO | inactive | – |

molecular target: Nuclear receptor ROR-gamma (Homo sapiens) (UniProt P51449); assay: qHTS assay to identify small molecule antagonists of the retinoid-related orphan receptor gamma (ROR-gamma) signaling pathway (AID 1159521;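 note: CHO cells with doxycycline inducible ROR-gamma driving an RORE luciferase reporter; top concentration of the series differs between compounds; nearly all actives have a fitted effect of over 50% in size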); details: Tet-on RORgamma CHO cells, RORE-luciferase, 16 h; series mostly up to 92.4 µM
Outline: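 Test compounds were applied to Tet-on RORγ CHO cells 2 h ahead of doxycycline hyclate (1 uM final). Luciferase reporter activity was quantified by luminescence after 16 h at 37 C and 5% CO2.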

| SMILES | Potency | activity change, negative = inhibition |
| --- | --- | --- |
| CO[C@H]1O[C@H](CO)[C@@H](O)[C@H](O)[C@H]1O | inactive | – |
| CCCCCCCCSCCO | inactive | – |
| CCC(=O)OC/C=C/c1ccccc1 | inactive | – |
| C[Si]1(C)O[Si](C)(C)O[Si](C)(C)O1 | inactive | – |
| Cc1oncc1C(=O)Nc1ccc(C(F)(F)F)cc1 | inactive | – |
| CCCCCCCCCCCCCCCCBr | – | 15.4% [at 19 µM] (inactive) |
| CC(C)(C)C(=O)O | inactive | – |
| CC1=CC(=O)CC(C)(C)C1(O)/C=C/C(C)=C\C(=O)O (stereo not given) | inactive | – |
| C=CCCCCCCCCCCCCCCCC | – | 11.3% [at 8.39 µM] (inactive) |
| Cc1nc2ccccc2s1 | inactive | – |
| c1ccc(COCc2ccccc2)cc1 | inactive | – |
| COc1cc2[nH]c(=O)[nH]c(=O)c2cc1OC | inactive | – |
| O=C(/C=C/c1ccccc1)OCCCc1ccccc1 | inactive | – |
| OC/C(Br)=C(\Br)CO | inactive | – |

tested on: not listed separately; assay: qHTS assay to identify small molecule agonists of the AP-1 signaling pathway - cell viability counter screen (AID 1159525; calls by dose curve; note: nearly all actives have a fitted effect of over 55% in size); details: ME-180 (cervical carcinoma) AP-1-bla cells viability, ATP luminescence, 5 h; series mostly up to 76.8 µM
Outline: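 Luminescent ATP readout (Cell Titer Glo, 30 min RT), normalised to DMSO and tetra n-octyl ammonium bromide controls. Cells were ME-180 AP-1-bla in 0.5% dialyzed FBS Opti-MEM, with a 5 h, 37 °C compound exposure.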

| SMILES | outcome | viability change, negative = cytotoxic |
| --- | --- | --- |
| CCC(C)(C)C1CCC(O)CC1 (stereo not given) | inactive | – |
| CC(CCc1ccc2c(c1)OCO2)NN (stereo not given) | inactive | – |
| C1COCO1 | inactive | – |
| CCCCCCCCCCCC(=O)[O][Sn]([CH2]CCC)([CH2]CCC)[O]C(=O)CCCCCCCCCCC | inactive | – |
| CC(CCO)CCc1ccccc1 (stereo not given) | inactive | – |
| CC1=NN(c2ccc(C(=O)O)cc2)C(=O)C1 | inactive | – |
| C[N+](C)(C)CCOC(N)=O | inactive | – |
| C=CC(=O)NCOCC(C)C | inactive | – |
| CO[C@H]1O[C@H](CO)[C@@H](O)[C@H](O)[C@H]1O | inactive | – |
| Brc1cc(-c2ccc(Br)c(Br)c2Br)cc(Br)c1Br | inactive | – |
| CCCCCCCCSCCO | inactive | – |
| CCC(=O)OC/C=C/c1ccccc1 | inactive | – |
| Cc1oncc1C(=O)Nc1ccc(C(F)(F)F)cc1 | inactive | – |
| Nc1c(I)cc(I)c(C(=O)N(CCC(=O)O)c2ccccc2)c1I | inactive | – |
| CCCCCCCCCCCCCCCCBr | – | 3.43% [at 15.8 µM] (inactive) |
| NC(=O)Cn1c(=O)cc(CCN2CCN(c3nccc4sccc34)CC2)c2ccc(F)cc21 | inactive | – |

| SMILES | outcome | viability change, negative = cytotoxic |
| --- | --- | --- |
| CC(C)(C)C(=O)O | inactive | – |
| CC1=CC(=O)CC(C)(C)C1(O)/C=C/C(C)=C\C(=O)O (stereo not given) | inactive | – |
| C=CCCCCCCCCCCCCCCCC | – | 4.34% [at 6.97 µM] (inactive) |
| CO/N=C1\CN(c2nc3c(cc2F)c(=O)c(C(=O)O)cn3C2CC2)CC1CN (stereo not given) | inactive | – |
| CC(=O)OCC(=O)[C@@]12OC(C)(C)O[C@@H]1C[C@H]1[C@@H]3C[C@H](F)C4=CC(=O)C=C[C@]4(C)[C@@]3(F)[C@@H](O)C[C@@]12C | inactive | – |
| O=C(CCCCCCC(=O)Nc1ccccc1)NO | inactive | – |
| CCCCC(=O)O[C@]1(C(=O)CO)CC[C@H]2[C@@H]3CCC4=CC(=O)CC[C@]4(C)[C@H]3[C@@H](O)C[C@@]21C | inactive | – |
| c1ccc(COCc2ccccc2)cc1 | inactive | – |
| O=C1OCCN1/N=C/c1ccc([N+](=O)[O-])o1 | inactive | – |
| C[C@]12CCC(=O)C=C1C=C[C@@H]1[C@@H]2CC[C@@]2(C)[C@H]1CC[C@@]21CCC(=O)O1 | inactive | – |
| CCOC(=O)N1CCC(n2c(=O)[nH]c3cc(Cl)ccc32)CC1 | inactive | – |
| COc1cc2[nH]c(=O)[nH]c(=O)c2cc1OC | inactive | – |
| CCCc1c(OCCCOc2ccc(OCC(=O)O)cc2)ccc(C(C)=O)c1O | inactive | – |
| O=C(/C=C/c1ccccc1)OCCCc1ccccc1 | inactive | – |
| OC/C(Br)=C(\Br)CO | inactive | – |
